GAA spleen mod = inhibitors or activators of human alpha-glucosidase in spleen homogenate | P10253 | human spleen homogenate, 4-MU-alpha-glucoside fluorescence | Potency, µM (titrated, usually from 79.9 µM), inactives show top-dose activity change, negative = inhibition, hits mostly inhibitors | 240,000 compounds, 0.006% hits | AID 2112;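 note: potency is the fitted concentration of half-maximal effect; 0% = enzyme with vehicle and -100% = no enzyme basal signal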
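Human spleen homogenate (1 ug) incubated with compounds and 1 mM 4-methylumbelliferyl-alpha-D-glucopyranoside in pH 5.0 citrate/phosphate buffer, 37 C, 40 min. Stopped at pH 10; 4-MU fluorescence (Ex 365/Em 440 nm); AC50 by Hill fit.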
GAA inhib = inhibitors of human lysosomal alpha-glucosidase | Potency, µM (highest dose often 76.9 µM), for inactives: top-dose activity change, negative = inhibition, hits mostly inhibitors | purified human GAA, 4-MU-alpha-glucoside fluorescence | P10253 | 200,000 compounds, 0.005% hits;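 note: potency is the fitted concentration of half-maximal effect; plate controls were uninhibited enzyme wells for no effect and no-enzyme background for full effect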
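Activity normalized between no-enzyme (basal) and enzyme-only wells. Conditions: 4 nM human enzyme, 400 uM fluorogenic substrate, citrate/phosphate pH 5.0 with Tween-20, 20 min room temperature, compounds up to 77 uM.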
GAA glycogen mod = inhibitors or activators of human alpha-glucosidase glycogen cleavage | Potency, µM (highest dose often 76.4 µM), inactives show top-dose activity change, negative = inhibition, hits mostly inhibitors | P10253 | AID 2100 | 300,000 compounds, 0.38% hits | recombinant GAA, glycogen substrate, Amplex Red glucose oxidase fluorescence;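 note: potency is the fitted concentration of half-maximal effect; 0% = full enzyme reaction and -100% = no-enzyme basal signal; the screen sought inhibitors and activators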
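Recombinant human alpha-glucosidase (4 nM final) hydrolysed bovine liver glycogen (30 ug) for 40 min at 37 C in pH 5.0 citrate/phosphate with 0.01% Tween-20. Released glucose detected by glucose oxidase/Amplex Red, Ex 573/Em 610 nm. Compounds up to 77 uM; AC50 from Hill fits.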
GLA spleen mod = inhibits or activates alpha-galactosidase in human spleen homogenate; P06280; human spleen homogenate, 4MU-alpha-Gal fluorescence, 40 min; Potency, µM (doses to about 80 µM), for inactives: at the highest dose activity change, negative = inhibition, most hits filed as inhibitors; 240,000 compounds, 0.008% hits;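 note: potency is the fitted concentration of half-maximal effect; 0% = enzyme with vehicle and -100% = no enzyme basal signal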
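Spleen homogenate 1 ug + cpd (titration) + 4-MU-alpha-D-galactopyranoside 1 mM; 37C 40 min; 50 mM citrate/phosphate pH 5.0, 0.01% Tween-20; stop pH 10; fluorescence 365/440; AC50 via Hill.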
GLA inh pH 4.5 = alpha-galactosidase A (human) inhibition, pH 4.5. purified enzyme, 4-MU-alpha-Gal fluorescence, pH 4.5. activity change, negative = inhibition, % at 105 µM. 230,000 tested, under 10 active. AID 1467;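 note: 0% = full activity with enzyme and -100% = basal without enzyme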
Target sequence (P06280 whole entry, looked up): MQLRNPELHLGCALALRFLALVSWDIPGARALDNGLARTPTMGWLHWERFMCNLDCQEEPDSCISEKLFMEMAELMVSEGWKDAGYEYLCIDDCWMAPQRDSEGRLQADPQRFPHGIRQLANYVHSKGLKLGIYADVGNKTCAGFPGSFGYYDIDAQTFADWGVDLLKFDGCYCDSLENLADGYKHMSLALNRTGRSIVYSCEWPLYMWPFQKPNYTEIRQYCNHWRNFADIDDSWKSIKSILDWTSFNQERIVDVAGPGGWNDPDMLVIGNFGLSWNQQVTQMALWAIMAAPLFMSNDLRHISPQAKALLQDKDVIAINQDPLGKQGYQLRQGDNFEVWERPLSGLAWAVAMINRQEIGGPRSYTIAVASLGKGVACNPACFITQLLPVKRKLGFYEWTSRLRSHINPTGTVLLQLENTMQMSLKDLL
* = called active by the depositor; ? = inconclusive; . = no result shown; [ ] = remark or other dose. Rows were chosen to be rich in hits. Some 0.4% of all compounds tested hit in one or more screens of this group. Calls come from the whole dose curve; as a rule, active = well fitted curve in the direction sought with a large enough effect; inconclusive = small, poorly fitted or top-dose-only effect, or another doubt; inactive = no such curve, though single readings can be large; an effect the other way counts as inactive or inconclusive.

SMILES	GAA spleen mod	GAA inhib	GAA glycogen mod	GLA spleen mod	GLA inh pH 4.5
CC(=O)Nc1nc(C)c(-c2csc(Nc3ccc(O)cc3)n2)s1	2%	0%	25µM*	1%	0
CC(C(=O)Nc1ccccc1)n1nnc2sc3c(c2c1=O)CCCC3 (centres undefined)	.	.	15%[76.3 µM]	.	.
COc1ccc(OC)c(NC(=O)NC2(C(F)(F)F)Oc3ccccc3O2)c1	2%	0%	35µM*	-4%	3
Cc1ccc(Nc2c(-c3ccco3)nc3ccccn23)cc1	-6%	11%	?	-2%	10
CC(=O)C(Sc1nc(N(C)C)nc(N(C)C)n1)C(=O)Nc1ccccc1 (centres undefined)	-4%	-8%	20µM*	7%	2
O=S1(=O)N=C(Oc2cccc3ccccc23)c2ccccc21	4%	-1%	25µM*	-1%	-3
O=Nc1ccc2oc(=O)ccc2c1	7%	.	.	23%	-5
COc1ccc(/C=N/Nc2nonc2N)c(OC)c1	3%	-2%	35µM*	-11%	-2
S=C(NCCNC(=S)Nc1ccccc1)Nc1ccccc1	.	.	-4%[76.3 µM]	.	.
O=C1Cc2cc(S(=O)(=O)N3CCN(c4cccc(C(F)(F)F)c4)CC3)ccc2N1	.	.	9.5µM*	.	.
C[C@@H]1O[C@@H](OC[C@H]2O[C@@H](Oc3c(-c4ccc(O)c(O)c4)oc4cc(O)cc(O)c4c3=O)[C@H](O)[C@@H](O)[C@@H]2O)[C@H](O)[C@H](O)[C@H]1O	-4%	-2%[15.4 µM]	3.2µM*	-10%	-6
COc1ccc(NCC(=O)Nc2ccc(Cl)cc2C)c(OC)c1	9%	-4%	16µM*	9%	-17
O=C(O)c1ccc(O)cc1	0%	.	.	-6%	.
Cc1cc(S(=O)(=O)Nc2c(C(=O)O)[nH]c3ccccc23)ccc1F	-7%	2%	2.2µM*	-13%	-1
COCc1cc(C)nc(SCC(=O)c2ccc(O)c(O)c2)c1C#N	-6%	-9%	14µM*	-3%	3
Cc1[nH]c2ccccc2c1/C=N/Nc1ccccc1[N+](=O)[O-]	2%	-3%	6.3µM*	10%	2
CC(C)(C)NCC(O)COc1nsnc1N1CCOCC1 (centres undefined)	8%	.	.	1%	5
COc1cc(/C=N/Nc2nc3ccccc3[nH]2)ccc1O	-19%	3%	22µM*	7%	6
Nc1ccc(NC(=S)Nc2ccccc2)cc1	-1%	-4%	0%	-3%	-1
Cc1ccc2c(c1)N(CCCC(=O)NCc1cccc(F)c1)C(=O)CO2	.	.	45µM*	.	.
Oc1c(Br)cc(Br)cc1C=Nc1ccc2c(c1)OCCO2	5%	-8%	?	-12%	-4[21.1 µM]
Cc1ccc(S(=O)(=O)NC(=O)Nc2c(C)n(C)n(-c3ccccc3)c2=O)cc1	-9%	-1%	16µM*	-8%	-2
Cc1ccc2nc(-c3cccc(Cl)c3)c(Nc3ccc4c(c3)OCO4)n2c1	.	.	-20%[76.3 µM]	.	.
O=c1[nH][nH]c(C(F)(F)F)c1C=Nc1ccccc1	-4%	2%	4%	-11%	5
Cc1ccc(NC(=S)NNc2ccc([N+](=O)[O-])cc2S(=O)(=O)Nc2ccccc2C(=O)O)cc1C	1%	0%	22µM*	-2%	-2
SMILES	GAA spleen mod	GAA inhib	GAA glycogen mod	GLA spleen mod	GLA inh pH 4.5
COc1ccc(O)c(-c2c(-c3ccc(Cl)cc3)n[nH]c2C)c1	1%	-8%	10µM*	-5%	-7
CCOC(=O)C1CCN(c2nc3ccccc3nc2C(C#N)C(=O)NCCc2ccccc2)CC1 (centres undefined)	-10%	-5%[15.4 µM]	14µM*	-13%	.
CC(=O)NNC(=O)c1cc2sccc2s1	1%	?	-15%	7%	-14
CCOc1ccc2c(c1)-c1c(ssc1=S)C(C)(C)N2C	-1%	-7%	-3%	2%	2
C=C[C@H]1CCC=C2C(=O)CCC[C@@H]21	-1%	.	.	3%	-7
COc1ccc(C(=O)NNC(=S)NC(=O)C(C)(C)C)cc1	-5%	1%	7.9µM*	-6%	2
Cc1ccc(-c2[nH]c(=O)n3ccncc23)s1	1%	-7%	40µM*	9%	-8
CC1=Nc2cccc3cccc(c23)N1	3%	-5%	14µM*	-3%	-1
Cc1ccccc1Nc1nc(NCc2ccco2)c2ccccc2n1	-1%	-3%	-2%	-1%	2
CCCN1CCCc2cc(CN(CCCN3CCOCC3)C(=O)Nc3ccc(OCC)cc3)ccc21	0%	?	3.5µM*	-6%	-7
NS(=O)(=O)c1ccc(CCNC(=O)Cn2c(=O)c3cccn3c3ccc(F)cc32)cc1	.	.	1%[76.3 µM]	.	.
Cc1ccc(/C=N/c2sc3c(c2C#N)CCC3)s1	-3%	6%	28µM*	0%	-1
O=C(NNc1nc2cc3c(cc2s1)OCO3)c1ccc(F)cc1	4%	6%	28µM*	9%	7
COc1ccc(-c2nc3ccccn3c2NCc2ccc3c(c2)OCO3)cc1	-12%	-2%	8.8µM*	1%	-1
Cc1cc(C)c(S(=O)(=O)OC[C@H]2C=CC[C@@H](CCC[C@H]3O[C@H](C(=O)OC(C)C)CC[C@@H]3C)O2)c(C)c1	2%	.	.	14%	0
C/C(=C\C(=O)c1ccncc1)Nc1ccccc1O	-3%	-4%	25µM*	10%	-17
Cc1ccc(-c2nc3ncccn3c2Nc2ccc3c(c2)OCO3)o1	3%	-2%	10µM*	-5%	8
Cc1nc2cnc(N3CCOCC3)nc2n(C[C@H]2CCCO2)c1=O	-4%	.	.	-1%	.
Cc1ccccc1OCCn1cc(/C(N)=N/O)c2ccccc21	-5%	-8%	32µM*	-8%	5
Cc1[nH]n(C(C)(C)C)c(=O)c1Sc1ccccc1	-1%	1%	16µM*	4%	9
COc1cc(C)c(N)cc1C(C)C	-1%	0%	14µM*	12%	-6
COC(=O)CC1=NN(c2ccc(OC)cc2)C(=O)C1	-4%	?	28µM*	-6%	6
Cc1ccc(C(=O)c2oc3ccccc3c2NC(=O)Cc2ccccc2)cc1	.	.	0%[76.3 µM]	.	.
CCOc1ccc(NC(=O)N(CCN2CCOCC2)Cc2ccc3c(c2)CCCN3CC)cc1	-14%	0%	8.9µM*	17%	8
